This passage reports composite z-score results from PubChem BioAssay.

Sequence of Focal adhesion kinase 1 (Homo sapiens) (Q05397 whole entry, looked up): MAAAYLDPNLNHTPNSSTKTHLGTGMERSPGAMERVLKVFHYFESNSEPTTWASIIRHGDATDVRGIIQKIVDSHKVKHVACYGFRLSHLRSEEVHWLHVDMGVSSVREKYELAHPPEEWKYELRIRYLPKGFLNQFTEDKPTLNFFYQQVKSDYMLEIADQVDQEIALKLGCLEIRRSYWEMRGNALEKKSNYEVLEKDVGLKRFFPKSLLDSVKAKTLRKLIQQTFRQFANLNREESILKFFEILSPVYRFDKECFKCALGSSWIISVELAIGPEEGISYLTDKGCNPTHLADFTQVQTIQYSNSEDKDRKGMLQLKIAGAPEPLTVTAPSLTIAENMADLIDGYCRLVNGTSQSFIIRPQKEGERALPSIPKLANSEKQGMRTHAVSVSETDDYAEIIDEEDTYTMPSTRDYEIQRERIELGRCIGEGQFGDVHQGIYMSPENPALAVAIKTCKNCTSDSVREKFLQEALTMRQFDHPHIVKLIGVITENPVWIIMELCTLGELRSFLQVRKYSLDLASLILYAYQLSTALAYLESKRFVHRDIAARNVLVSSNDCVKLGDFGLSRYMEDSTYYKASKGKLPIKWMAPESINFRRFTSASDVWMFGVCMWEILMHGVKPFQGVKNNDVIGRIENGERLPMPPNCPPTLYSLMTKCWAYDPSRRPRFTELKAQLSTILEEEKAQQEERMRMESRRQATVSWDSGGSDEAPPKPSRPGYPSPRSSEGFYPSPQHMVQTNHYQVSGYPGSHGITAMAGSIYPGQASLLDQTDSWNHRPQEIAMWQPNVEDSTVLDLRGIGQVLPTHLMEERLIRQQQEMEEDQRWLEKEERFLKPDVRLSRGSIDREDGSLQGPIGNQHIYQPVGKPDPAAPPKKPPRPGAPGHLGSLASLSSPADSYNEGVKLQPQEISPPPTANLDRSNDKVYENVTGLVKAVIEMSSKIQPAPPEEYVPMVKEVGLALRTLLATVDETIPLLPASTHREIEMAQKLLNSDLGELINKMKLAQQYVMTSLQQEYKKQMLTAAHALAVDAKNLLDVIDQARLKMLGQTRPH

In the first test the test system is Human papillomavirus type 1a E7 protein (residues 1-88). Description: HPV1a E7 small-molecule binders, primary screen, biochemical, small-molecule microarray, residues 1-88, 635 nm (AID 1129). The note with it: small-molecule microarray binding, fluorescence 635 nm; higher = more signal.
For the compound `COCCOC(=O)N1C(=O)[C@@]2(c3cc(C#CC4=CCCCC4)ccc31)[C@H](C(=O)Nc1nc3ccccc3s1)[C@H]1C(=O)O[C@H](c3ccccc3)[C@H](c3ccccc3)N1[C@@H]2c1ccc(OCCO)cc1`, the composite z-score was determined as 1.07. Still for that read-out and setting: for `C=CC[C@@]1(C(N)=O)N=C(c2ccc(OCCCO)cc2)O[C@@H]1c1ccccc1CN=[N+]=[N-]` the value was 1.17. For the compound `C#CCN(CC1=CCCCC1)[C@H](c1ccccc1Br)[C@@H](O)Cc1ccccc1`, the composite z-score is -0.0173. The compound `COc1ccc(C(=O)Nc2ccc(CN3C(=O)[C@@]4(O[C@@H](CCO)[C@H]([Si](C)(C)c5ccc(OC)cc5)[C@H]4C)c4ccccc43)cc2)cc1` gave a composite z-score of 0.97. `COC(=O)[C@@]1(Cc2ccc(F)cc2)[C@H]2c3cc(C(=O)N(C)C)n(CC4CC4)c3C[C@H]2CN1C(=O)c1ccccc1` gave a composite z-score of 1.21. The same measure, in the same setting: for `O=C(NCc1ccc(F)cc1)[C@H]1C[C@H]2C(=O)N[C@@H](Cc3ccccc3)C(=O)N2[C@H]1c1ccc(O)cc1` the value was 0.526; for `COc1ccc(C(=O)Nc2ccc(CN3C(=O)[C@@]4(O[C@@H](CC(=O)N5CCC[C@H]5CO)[C@H]([Si](C)(C)c5ccc(OC)cc5)[C@H]4C)c4ccccc43)cc2)cc1`, 1.2. The same measure, in the same setting: the value for `CN(C)CCCNC(=O)[C@@]1(c2ccc([N+](=O)[O-])cc2)CC(=O)N(C2CCCCC2)[C@@H]1c1ccc(CO)cc1` was 0.108; that for `C=CCN1C(=O)[C@@]2(O[C@@H](CCO)[C@H]([Si](C)(C)c3ccc(OC)cc3)[C@H]2C)c2cc(NC(=O)c3ccc(OC)cc3)ccc21` was 0.563. On the same count and under the same terms, the value for `C=C(CCCC)/C(=C/C[C@@H](OC(C)=O)c1ccccc1OCCO)c1cnc2ccccc2c1` was 0.356; that for `COC(=O)[C@@]1(Cc2ccc(OC)cc2)[C@H]2c3cc(C(=O)N(C)C)n(Cc4cccc5ccccc45)c3C[C@H]2CN1C(=O)c1ccccc1` was 1.26. Compound `CC(=O)NCCCC[C@@H]1NC(=O)[C@@H]2C[C@H](C(=O)NCCCCCCNC(=O)CS)[C@H](c3cccc(OCCO)c3)N2C1=O` yielded a composite z-score of 1.1.

`COCCOC(=O)N1C(=O)[C@@]2(c3cc(C#CCNC(N)=O)ccc31)[C@H](C(=O)NC[C@H](O)c1ccccc1)[C@H]1C(=O)O[C@H](c3ccccc3)[C@H](c3ccccc3)N1[C@@H]2c1ccccc1OCCO`: the composite z-score was 0.769. Compound `COC(=O)[C@@]1(Cc2ccc(OC)cc2)[C@H]2c3cc(C(=O)N4CCCC4)n(Cc4ccccc4)c3C[C@H]2CN1C(=O)c1ccccc1` registered a composite z-score of 1.25. Same read-out and setting: for `C=C(CCCC)C(=O)CC[C@@H](OC(=O)c1cccnc1)c1ccc(CO)o1` the value was 1; for `COc1ccc(C(=O)O[C@H]2CC[C@]3(C)C4=C(CCC3C2(C)C)[C@]2(C)CC[C@H]([C@H](C)CCCC(C)C)[C@@]2(C)CC4)cc1` (stereo partly specified), 0.607. As for `[N-]=[N+]=NCc1ccccc1[C@@H]1OC(c2ccc(OCCCO)cc2)=N[C@]1(Cc1ccccc1N=[N+]=[N-])C(=O)N1CCOCC1`, the composite z-score was found to be 1.27. Still for that read-out and setting: the value for `COc1ccc([Si](C)(C)[C@@H]2[C@@H](CC(=O)N3Cc4ccccc4C[C@H]3CO)O[C@]3(C(=O)N(C)c4c(Br)cc(C)cc43)[C@H]2C)cc1` was 1.13; that for `C=CC[C@@]1(C(=O)NCc2ccccc2)N=C(c2ccc(OCCCO)cc2)O[C@@H]1c1ccccc1N=[N+]=[N-]` was 1.24.

Take `CC(CO)N1C(=O)[C@@H]2C3C(=O)OCCC/C=C\[C@H]3OC23C=CCN(c2ccc4ccccc4c2)C(=O)[C@@H]13` (stereo partly specified): the composite z-score was -0.351. Still for that read-out and setting: for `C=CCOC(=O)[C@@H]1[C@H]2C(=O)O[C@H](c3ccccc3)[C@H](c3ccccc3)N2[C@H](c2ccc(OCCOC(=O)[C@@H]3C[C@@H]4C(=O)N[C@@H](CCCC[N+](C)(C)C)C(=O)N4[C@@H]3c3cccc(OCCO)c3)cc2)[C@@]12C(=O)Nc1ccc(I)cc12` the value was 1.17; for `CCOC(=O)C[C@H]1[C@H](OC(=O)Cc2ccc3c(c2)OCO3)[C@@H](NC(=O)c2ccc3ccccc3c2)c2cc(OCCCO)ccc2N1C(=O)c1ccccc1`, 0.878; for `[N-]=[N+]=Nc1ccccc1C[C@]1(C(N)=O)N=C(c2ccc(OCCCO)cc2)O[C@H]1c1ccccc1`, 1.2. Still for that read-out and setting: the value for `COC(=O)C=C(CC(O)c1cccc(Cl)c1)OC` (stereo unspecified) was 1.15; that for `Cc1ccc(C(C)CC(O)C2C=CC3C(=O)N(c4ccccc4)C(=O)C3N2Nc2ccc([N+](=O)[O-])cc2)o1` (stereo unspecified) was 1.23. The compound `[N-]=[N+]=Nc1ccccc1C[C@]1(C(=O)NCC(O)CO)N=C(c2ccc(OCCCO)cc2)O[C@H]1c1ccccc1N=[N+]=[N-]` (stereo partly specified) had a composite z-score of -0.212.

A further test concerns the target Focal adhesion kinase 1 (Homo sapiens) (UniProt Q05397). Description: PTK2 protein binding on printed compound slides – biochemical, small-molecule microarray, 635/667 nm fluorescence, BSA, DTT, primary screen (AID 1130).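 Also: composite of spot emission at 667 nm and signal to noise over triplicate slides.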 The note with it: 635 nm fluorescence, higher = more signal.
Turning to `COCCCNC(=O)[C@@]1(Cc2ccccc2N=[N+]=[N-])N=C(c2ccc(OCCCO)cc2)O[C@H]1c1ccccc1N=[N+]=[N-]`, the composite z-score was found to be 0.912. On the same count and under the same terms, the value for `Cc1ccc(S[C@]2(C(=O)NC(C)C)CC(=O)N(Cc3ccccc3Cl)[C@@H]2c2ccc(CO)cc2I)cc1` was -0.0745. On the same count and under the same terms, the value for `CC(C)c1ccc(NN2C(C(O)c3cc(C(F)(F)F)cc(C(F)(F)F)c3)C=CC3C(=O)N(c4ccccc4)C(=O)C32)cc1` (stereo unspecified) was 0.579; that for `CCOC(=O)[C@H]1C/C=C/C[C@H](C(=O)OCC)C(=O)O[C@H]2[C@@H](OC)O[C@H](CO)[C@@H](OC(=O)Nc3cccc(F)c3)[C@@H]2OC1=O` was 0.154.

Take `C=CCC(OC(C)=O)[C@@H]1[C@@H](N(Cc2ccc(-c3cccc(C(F)(F)F)c3)o2)C(=O)c2ccc(-c3ccccc3)cc2)c2cc(OCCCO)ccc2N1C(=O)c1ccc(-c2ccccc2)cc1` (stereo partly specified): the composite z-score is -0.045. Same read-out and setting: for `O=C1O[C@H](c2ccccc2)[C@H](c2ccccc2)N2[C@H]1[C@@H](C(=O)NC[C@H](O)c1ccccc1)[C@]1(C(=O)Nc3ccccc31)[C@H]2c1ccc(OCCO)cc1` the value was 1.06; for `C=CCOC(=O)[C@H]1[C@@H]2C(=O)O[C@@H](c3ccccc3)[C@@H](c3ccccc3)N2[C@@H](c2ccc(OCCOC(=O)[C@H]3C[C@H]4C(=O)N5CCC[C@H]5C(=O)N4[C@H]3c3ccc(O)cc3)cc2)[C@]12C(=O)Nc1ccc(I)cc12`, -0.0378; for `O=C1NC(=O)C2C1C=CC(C(O)Cc1ccccc1)N2Nc1ccc(Cl)cc1Cl` (stereo unspecified), 0.247.

Turning to `CN(C)C(=O)[C@]1(Cc2ccccc2N=[N+]=[N-])N=C(c2ccc(OCCCO)cc2)O[C@@H]1c1ccccc1`, the composite z-score amounted to 0.633. For the compound `COCCOC(=O)N1C(=O)[C@@]2(c3cc(C#CC4=CCCCC4)ccc31)[C@H](C(=O)Nc1nc3ccccc3s1)[C@H]1C(=O)O[C@H](c3ccccc3)[C@H](c3ccccc3)N1[C@@H]2c1ccc(OCCO)cc1`, the composite z-score came to 0.147.

In the case of `C=CC[C@@]1(C(N)=O)N=C(c2ccc(OCCCO)cc2)O[C@@H]1c1ccccc1CN=[N+]=[N-]`, the composite z-score is -0.111. Still for that read-out and setting: the value for `C#CCN(CC1=CCCCC1)[C@H](c1ccccc1Br)[C@@H](O)Cc1ccccc1` was 1.98; that for `COc1ccc(C(=O)Nc2ccc(CN3C(=O)[C@@]4(O[C@@H](CCO)[C@H]([Si](C)(C)c5ccc(OC)cc5)[C@H]4C)c4ccccc43)cc2)cc1` was -0.0228. Regarding `COC(=O)[C@@]1(Cc2ccc(F)cc2)[C@H]2c3cc(C(=O)N(C)C)n(CC4CC4)c3C[C@H]2CN1C(=O)c1ccccc1`, the composite z-score was -0.0938. `O=C(NCc1ccc(F)cc1)[C@H]1C[C@H]2C(=O)N[C@@H](Cc3ccccc3)C(=O)N2[C@H]1c1ccc(O)cc1` returned a composite z-score of 0.063. For the compound `COc1ccc(C(=O)Nc2ccc(CN3C(=O)[C@@]4(O[C@@H](CC(=O)N5CCC[C@H]5CO)[C@H]([Si](C)(C)c5ccc(OC)cc5)[C@H]4C)c4ccccc43)cc2)cc1`, the composite z-score came to 1.02. The same measure, in the same setting: for `CN(C)CCCNC(=O)[C@@]1(c2ccc([N+](=O)[O-])cc2)CC(=O)N(C2CCCCC2)[C@@H]1c1ccc(CO)cc1` the value was -0.221; for `C=CCN1C(=O)[C@@]2(O[C@@H](CCO)[C@H]([Si](C)(C)c3ccc(OC)cc3)[C@H]2C)c2cc(NC(=O)c3ccc(OC)cc3)ccc21`, -0.0376.

In the case of `C=C(CCCC)/C(=C/C[C@@H](OC(C)=O)c1ccccc1OCCO)c1cnc2ccccc2c1`, the composite z-score was 0.0147.

`COC(=O)[C@@]1(Cc2ccc(OC)cc2)[C@H]2c3cc(C(=O)N(C)C)n(Cc4cccc5ccccc45)c3C[C@H]2CN1C(=O)c1ccccc1` showed a composite z-score of 0.306. On the same count and under the same terms, the value for `CC(=O)NCCCC[C@@H]1NC(=O)[C@@H]2C[C@H](C(=O)NCCCCCCNC(=O)CS)[C@H](c3cccc(OCCO)c3)N2C1=O` was 0.314. Still for that read-out and setting: the value for `COCCOC(=O)N1C(=O)[C@@]2(c3cc(C#CCNC(N)=O)ccc31)[C@H](C(=O)NC[C@H](O)c1ccccc1)[C@H]1C(=O)O[C@H](c3ccccc3)[C@H](c3ccccc3)N1[C@@H]2c1ccccc1OCCO` was 0.564.

Compound `COC(=O)[C@@]1(Cc2ccc(OC)cc2)[C@H]2c3cc(C(=O)N4CCCC4)n(Cc4ccccc4)c3C[C@H]2CN1C(=O)c1ccccc1` returned a composite z-score of 1.32. As for `C=C(CCCC)C(=O)CC[C@@H](OC(=O)c1cccnc1)c1ccc(CO)o1`, the composite z-score is -0.338.

The compound `COc1ccc(C(=O)O[C@H]2CC[C@]3(C)C4=C(CCC3C2(C)C)[C@]2(C)CC[C@H]([C@H](C)CCCC(C)C)[C@@]2(C)CC4)cc1` (stereo partly specified) gave a composite z-score of -0.0307.

Consider `[N-]=[N+]=NCc1ccccc1[C@@H]1OC(c2ccc(OCCCO)cc2)=N[C@]1(Cc1ccccc1N=[N+]=[N-])C(=O)N1CCOCC1`, for which the composite z-score worked out at 0.536.

In the case of `COc1ccc([Si](C)(C)[C@@H]2[C@@H](CC(=O)N3Cc4ccccc4C[C@H]3CO)O[C@]3(C(=O)N(C)c4c(Br)cc(C)cc43)[C@H]2C)cc1`, the composite z-score was found to be 0.341. Same read-out and setting: the value for `C=CC[C@@]1(C(=O)NCc2ccccc2)N=C(c2ccc(OCCCO)cc2)O[C@@H]1c1ccccc1N=[N+]=[N-]` was 0.649; that for `CC(CO)N1C(=O)[C@@H]2C3C(=O)OCCC/C=C\[C@H]3OC23C=CCN(c2ccc4ccccc4c2)C(=O)[C@@H]13` (stereo partly specified) was -0.363. On the same count and under the same terms, for `C=CCOC(=O)[C@@H]1[C@H]2C(=O)O[C@H](c3ccccc3)[C@H](c3ccccc3)N2[C@H](c2ccc(OCCOC(=O)[C@@H]3C[C@@H]4C(=O)N[C@@H](CCCC[N+](C)(C)C)C(=O)N4[C@@H]3c3cccc(OCCO)c3)cc2)[C@@]12C(=O)Nc1ccc(I)cc12` the value was 1.15.
